# PubChem BioAssay (NCI)
# The panel holds about 79,000 compounds, 15% with a hit somewhere; the sample as a whole holds those more often. A number with no mark means an inactive call. Active and inactive are the calls of the source. Cut-off read from the data, not from the text of the source: active = growth inhibition above about 70%; inactive = the rest.
# Legend:
# [1] = NCI Yeast Anticancer Drug Screen. Data for the rad50 strain (AID 155);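 note: 0% = growth of vehicle-only cultures of the same strain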; conditions: S. cerevisiae rad50 strain growth inhibition; at 50.0 µM; hits give high values
# Summary of the method: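 Cells are treated with compound, grown, and their growth is then scored against vehicle-only cultures of the same repair-deficient yeast strain.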
# [2] = NCI Yeast Anticancer Drug Screen. Data for the mec2-1 strain (AID 157); conditions: S. cerevisiae mec2-1 strain, at 50.0 µM, hits give high values
# Summary of the method: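 mec2-1 yeast strain, carrying an alteration in DNA damage repair or cell cycle control, was exposed to compounds; growth inhibition was measured relative to vehicle-treated controls.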
# [3] = NCI Yeast Anticancer Drug Screen. Data for the sgs1 mgt1 strain (AID 161);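 note: 0% = growth of cultures given vehicle only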; conditions: S. cerevisiae sgs1 mgt1 strain, at 50.0 µM, hits give high values
# Summary of the method: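 Percent growth inhibition was derived by comparing compound-exposed mutant yeast with vehicle-exposed cultures. The strain carries alterations in DNA damage repair.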
# [4] = NCI Yeast Anticancer Drug Screen. Data for the cln2 rad14 strain (AID 165);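 note: 0% = growth equal to vehicle treated cultures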; conditions: S. cerevisiae cln2 rad14 strain, at 50.0 µM, hits give high values
# Summary of the method: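 Yeast carrying cln2 and rad14 alterations (cell cycle control and DNA damage repair) were exposed to compounds. Growth inhibition was measured against vehicle-treated controls.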
# [5] = NCI Yeast Anticancer Drug Screen. Data for the bub3 strain (AID 167); conditions: S. cerevisiae bub3 mutant strain, at 50.0 µM, hits give high values
# Summary of the method: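 Part of a panel of yeast mutants defective in DNA damage repair or cell cycle regulation. Each strain is grown with compound, and inhibition is calculated relative to solvent-treated cultures.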
# [6] = NCI Yeast Anticancer Drug Screen. Data for the mlh1 rad18 strain (AID 175); conditions: S. cerevisiae mlh1 rad18 strain growth inhibition; at 50.0 µM; hits give high values
# Summary of the method: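 Growth inhibition of the yeast strain was measured after compound exposure and expressed relative to vehicle-treated controls. The strain carries defined defects in DNA damage repair.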
SMILES,growth inhibition [1],growth inhibition [2],growth inhibition [3],growth inhibition [4],growth inhibition [5],growth inhibition [6]
CCc1ccccc1NC(=O)N1CCOCC1,-8.45%,-27.9%,-1.55%,3.05%,-4.15%,-7.15%
COc1ccc(C=Nc2ccc(Cl)cc2)cc1,-11.5%,-25.2%,4.45%,-18.7%,2.55%,3.55%
C[S+](C)CCS(=O)(=O)[O-],10.3%,-6.45%,-2.1%,-30.4%,4.95%,-13.2%
CN(C)c1ccc(/C=C/c2ccc(/C=C/c3ccc(N(C)C)cc3)cc2)cc1,-15.1%,-9.9%,5%,10.2%,-11.4%,20.8%
O=C(O)/C=C(\Br)C(=O)O,16.1%,-4.1%,-1%,-11.4%,-5.4%,5.3%
N#CC(CCc1ccc([N+](=O)[O-])cc1)(CCc1ccc([N+](=O)[O-])cc1)C(N)=O,38.4%,19.4%,35.9%,-14.2%,24.9%,49.2%
Cn1c2c(c(=O)n(C)c1=O)C(=Nc1ccccc1)C(=O)N2,0.2%,9.25%,7.2%,-38.3%,1.65%,14.3%
CC(=O)OCC(=O)C1(C)CCC2(C)CCC3(C)C(=CC(=O)C4C5(C)CCC(=O)C(C)(C)C5CCC43C)C2C1 (stereo unspecified),-2.95%,-30.8%,2.7%,-2.25%,13.7%,15.4%
CCCCCCCCCCCCCCCCCC(=O)Nc1nc(N)nc(N)n1,11.1%,15.1%,3.6%,18.6%,-5.15%,6.15%
O=c1cccc(O)[nH]1,-14.8%,-17.6%,-15.1%,-0.15%,-15.7%,-8.85%
CC1=NN(C(=O)CC(=O)Nc2ccccc2Cl)C(=O)C1N=Nc1ccc(C(=O)O)cc1 (stereo unspecified),-3.35%,-6.85%,6.75%,-9.75%,-5.6%,17.8%
CCC(CC)(C[NH-])C[NH-].[Cl][Pt+2][Cl],10%,41.7%,10%,16.2%,18.2%,-7.95%
COc1ccc(-c2cc(C(=O)O)c3cc4ccccc4cc3n2)cc1Br,8.6%,-15.9%,13.7%,24.3%,2.95%,10.9%
Oc1cc(CN2CCOCC2)c(O)c(CN2CCOCC2)c1,14.7%,8.95%,21.1%,20%,7.7%,24.6%
CC(=O)OC(C)C1CCCC1OC(C)=O (stereo unspecified),-3.95%,9.2%,-9.95%,5.75%,-15.1%,-22.5%
CC(C)=C(CO)CCC(C)C,-9.3%,-22.9%,-10.4%,16.9%,6.65%,-0.05%
CC1=NCC(C)S1 (stereo unspecified),-3.3%,-9.95%,7%,-6.05%,-9.3%,-5.75%
COC(=O)c1ccccc1NC(=O)Nc1cc(Cl)ccc1OC,85.5% (active),91.2% (active),90.4% (active),80.8% (active),88.2% (active),88.9% (active)
NC(=O)c1ncc[nH]c1=O,-0.65%,5.35%,-12.6%,1.7%,4.2%,-9.15%
O=C(NC(CCS(=O)(=O)n1ccnc1)C(=O)OCc1ccccc1)OCc1ccccc1 (stereo unspecified),12.7%,-4.95%,-18.2%,11.2%,-4.7%,1.6%
COC(=O)CC(c1ccc(OC)cc1)c1cc2c(cc1OC)OCO2 (stereo unspecified),3.45%,3.75%,2.75%,7.5%,18.3%,15.5%

SMILES,growth inhibition [1],growth inhibition [2],growth inhibition [3],growth inhibition [4],growth inhibition [5],growth inhibition [6]
Cc1ccc(NC(=O)Oc2ccc(Br)cc2Br)c([N+](=O)[O-])c1,9.3%,-1.5%,13.7%,11.2%,4.55%,-6.9%
O=C(O)C(c1ccccc1)C(O)C1CCCC1 (stereo unspecified),-2.9%,-11.1%,1.05%,-10.8%,-7.3%,-4.45%
Clc1cccc(CC(Br)Br)c1,14.8%,4.45%,6.75%,23%,-4.65%,14.5%
O=c1c(-c2ccc3c(c2)OCO3)coc2cc(O)ccc12,-2.9%,-0.85%,18.9%,13.7%,11.6%,23.1%
CCCC1([N+](=O)[O-])CCC(C)(O)C(/C(C)=N\O)C1 (stereo unspecified),7.05%,-9.5%,25.5%,-0.15%,26.1%,40.2%
OC(CNCCc1ccccc1)COc1cccc2ccccc12 (stereo unspecified),86.2% (active),92% (active),96.9% (active),98.5% (active),88% (active),97.2% (active)
O=C(Nc1ccccc1)c1cc(S(=O)(=O)n2cc[nH]c2=O)c(S)cc1Cl,9.5%,3.6%,5.1%,-5.1%,2.65%,13.2%
CC(=O)N1c2cc(N=NN(C)C)ccc2NC(=O)CC1C (stereo unspecified),20%,-3.05%,9.5%,0.65%,4.2%,34.3%
CCCOP(=O)(CCCP(=O)(OCCC)OCCC)OCCC,-8.4%,-9.6%,0.5%,-25.6%,6.2%,-12.5%
C=C1C(=O)OC2/C=C(\C)C(OC(C)=O)C3OC3C(C)(O)CC(OC(=O)/C(C)=C/C)C12 (stereo unspecified),3.35%,2.2%,-15.4%,-5.2%,-29.7%,-13.1%
COC(=O)CCN(C)c1ccccc1,-4.7%,-0.55%,-3.75%,-8.15%,3.65%,-7.5%
C/C(=N/O)c1ccc(O)cc1O,-16.7%,-1.2%,3.65%,-8.6%,5.15%,13.8%
O=C1C(Cl)=C(Nc2ccc([N+](=O)[O-])cc2)C(=O)c2ccccc21,6.6%,2.55%,4.6%,-40%,-0.7%,5.5%
O=C(N/N=C/c1ccc(Cl)cc1Cl)c1cccc([N+](=O)[O-])c1,0.65%,-8.7%,32.5%,-6.95%,2.3%,24.4%
N[C@H](CCC(=O)NCP(=O)(O)O)C(=O)O,-43.7%,-42.6%,-44.7%,-7.1%,-10.8%,-41.1%
C=COCCC(C(=O)OCC)C(=O)OCC,13.5%,26.5%,17.8%,4.2%,40.6%,13.1%
OC(Cc1cccnc1)(c1ccccc1)c1cccc2ccccc12 (stereo unspecified),12.3%,13.8%,-2.3%,7.45%,10.5%,13.9%
CCCOC(=O)O[C@H]1CC[C@@]2(C)C(=CC[C@H]3[C@@H]4CC[C@H]([C@H](C)CCCC(C)C)[C@@]4(C)CC[C@@H]32)C1,-34.6%,-31%,-27.7%,3.9%,-28.8%,-34.4%
Nc1nc(N)c2ncn(-c3ccc(Cl)cc3)c2n1,-0.7%,14.2%,9.8%,-21.4%,-0.85%,8.4%
Fc1ccc(C(c2ccc(F)cc2)C(F)(F)F)cc1,8.65%,-20.3%,24.9%,10.8%,13.7%,13.4%
